Compound activity deposited in PubChem by National Center for Advancing Translational Sciences (NCATS).
In the library only some 21% were active in any assay of this set; here they are far more common.
Pf growth 48h = inhibits P. falciparum growth in the first generation, 48 h. P. falciparum luciferase growth in erythrocytes, 48 h. Potency, µM (titrated, usually from 28.7 µM), most hits filed as inhibitors. 5.9% of 310,000 active. AID 504832
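Firefly luciferase activity from engineered P. falciparum reports growth; inhibitors lower the luminescent signal. Cultures contained 2% hematocrit erythrocytes at 0.1% final parasitemia.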
Shiga inhibitor = blocks Shiga toxin action in Vero cells; Vero cells, Shiga toxin protein synthesis inhibition reporter; inhibition, % at 38.7 µM; 9.2% of 290,000 active; in the data active means inhibition mostly above about 28%, no sharp cut-off; inactive means mostly below about 43%
Cycloheximide cs = counter-screen for Shiga toxin inhibitors: cycloheximide protein synthesis inhibition; cell reporter, cycloheximide protein synthesis inhibition counterscreen; max response, %; 12% of 300,000 active; in the data active means max response mostly above about 13%, no sharp cut-off; inactive means mostly below about 14%; further: read at 38.3 µM for the half of the compounds with a filed dose
Pf growth 96h = inhibits malaria parasite growth, 96 h; P. falciparum luciferase reporter growth, 96 h; Potency, µM (series often up to 28.7 µM), most hits filed as inhibitors; 6.9% of 320,000 active
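Two parasite generations (96 h, 37 C, 5% CO2) of compound exposure in infected erythrocytes (0.05% parasitemia, 2% hematocrit). Luciferase-reporter P. falciparum; decreased luminescence indicates inhibited growth, aimed at apicoplast-acting delayed death.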
Numbers stand for hits; [ ] = another dose, or the depositor's remark. Unless noted, the call rests on the fitted dose curve; in most records, active means well fitted inhibition curve with a large enough effect; inconclusive means small, poorly fitted or top-dose-only effect, or another doubt; inactive means no such curve, though single readings can be large or run the other way.

How did Cc1ccc(N(CC(=O)N2CCCC2)S(C)(=O)=O)c(C)c1 do in these assays?
Pf growth 48h: inactive; Shiga inhibitor: inactive; Cycloheximide cs: inactive; Pf growth 96h: inactive

How did Cc1ccc(NC(=O)CSCC(=O)N(C)CC(=O)Nc2ccccc2C(F)(F)F)cc1 do in these assays?
Pf growth 48h: inactive; Pf growth 96h: inactive

What do the screens show for `O=C(COc1ccccc1)Nc1ccc2oc(=O)ccc2c1`?
Pf growth 48h: inactive; Shiga inhibitor: 52; Cycloheximide cs: 23; Pf growth 96h: inactive

How did O=[N+]([O-])c1cccc(-c2ccc3nnc(SCc4ccccn4)n3n2)c1 do in these assays?
Pf growth 48h: inactive; Shiga inhibitor: inactive; Cycloheximide cs: inactive; Pf growth 96h: inactive

How did CCN(CC)C(=O)CC(c1ccc(OC)cc1)c1c(OC)cc(OC)c2ccc(=O)oc12 (stereo not drawn) do in these assays?
Pf growth 48h: 10.4µM; Shiga inhibitor: inactive; Cycloheximide cs: inactive; Pf growth 96h: inconclusive

How did C/C(=N\NC(=O)c1c[nH]c2ccccc12)c1ccccn1 do in these assays?
Pf growth 48h: inconclusive; Shiga inhibitor: 147; Cycloheximide cs: 32; Pf growth 96h: inconclusive

Results for CCc1ccccc1NC(=O)C1CCCN1C(=O)Nc1ccc(C)cc1 (stereo not drawn) ?
Pf growth 48h: inactive; Shiga inhibitor: inactive; Cycloheximide cs: inactive; Pf growth 96h: inactive

Results for CSc1ccccc1C(=O)NCCOc1ccccc1C ?
Pf growth 48h: inconclusive; Shiga inhibitor: inactive; Cycloheximide cs: inactive; Pf growth 96h: inactive[1.15 µM]

Results for Cc1ccc(C(=O)NCCN2CCNC2=O)cc1 ?
Pf growth 48h: inactive; Shiga inhibitor: 58; Cycloheximide cs: 28; Pf growth 96h: inactive

What do the screens show for `O=C(Nc1ccccc1)N1C2CCC1CC(O)(c1cccnc1)C2` (stereo not drawn)?
Pf growth 48h: inconclusive; Shiga inhibitor: inactive; Cycloheximide cs: inactive; Pf growth 96h: inactive

How did COc1cccc2sc3ccc(C#CC4(O)CCCCC4)cc3c(=O)c12 do in these assays?
Pf growth 48h: inactive; Shiga inhibitor: 43.4; Cycloheximide cs: 38.9; Pf growth 96h: inconclusive

Results for CSc1ncccc1C(=O)Nc1ccc(OC(F)(F)F)cc1 ?
Pf growth 48h: inactive; Shiga inhibitor: inactive; Cycloheximide cs: 13; Pf growth 96h: inactive

What do the screens show for `Cc1ccc(C)c(Cn2nnc(C(=O)Nc3ccc4c(c3)OCCO4)c2N)c1`?
Pf growth 48h: inconclusive; Pf growth 96h: inactive

What do the screens show for `O=C(COc1ccc(Cl)cc1Cl)N(C1CCCCC1)C1CCS(=O)(=O)C1` (stereo not drawn)?
Pf growth 48h: inconclusive; Pf growth 96h: 10µM

What do the screens show for `C=CCc1cc(C(=O)N2CCCCC2)ccc1O`?
Pf growth 48h: inconclusive; Shiga inhibitor: inactive; Cycloheximide cs: inactive; Pf growth 96h: inactive

What do the screens show for `Cc1cc(C(=O)Nc2cccc(-c3ccc(N4CCOCC4)nn3)c2)ccc1[N+](=O)[O-]`?
Pf growth 48h: inconclusive; Pf growth 96h: 10µM

What do the screens show for `CCOc1ccccc1NC(=O)c1oc2ccccc2c1NC(=O)C1CC1`?
Pf growth 48h: inconclusive; Shiga inhibitor: inactive; Cycloheximide cs: inactive; Pf growth 96h: inconclusive

Results for COc1ccc(-c2cn(CC3CCCCC3)nn2)cc1 ?
Pf growth 48h: inactive; Shiga inhibitor: 17; Cycloheximide cs: 16; Pf growth 96h: inactive

How did Cc1cc2cc3c(=O)[nH]c(=O)[nH]c3nc2cc1C do in these assays?
Pf growth 48h: inconclusive; Shiga inhibitor: inactive; Cycloheximide cs: inactive; Pf growth 96h: inactive

How did CCn1cc(CN2CCC(n3nccc3NC(=O)CCCc3ccccc3)CC2)cn1 do in these assays?
Pf growth 48h: inconclusive; Shiga inhibitor: inactive; Cycloheximide cs: inactive; Pf growth 96h: inactive

How did O=C(CN1CCN(C(=O)C2CCCO2)CC1)Nc1ccc(Cl)c(Cl)c1 (stereo not drawn) do in these assays?
Pf growth 48h: inactive; Shiga inhibitor: inactive; Cycloheximide cs: inactive; Pf growth 96h: inactive

What do the screens show for `Cc1ccc(NC(C#N)c2ccccc2OCc2ccccc2)cc1` (stereo not drawn)?
Pf growth 48h: inactive; Shiga inhibitor: inactive; Cycloheximide cs: inactive; Pf growth 96h: inconclusive

How did COc1ccc(CCNc2nc(-c3cccnc3)nc3ccccc23)cc1OC do in these assays?
Pf growth 48h: 15µM; Shiga inhibitor: inactive; Cycloheximide cs: inactive; Pf growth 96h: inconclusive

What do the screens show for `O=c1cc(CSc2ccc(Cl)cc2)nc(-c2ccncc2)[nH]1`?
Pf growth 48h: inactive; Shiga inhibitor: inactive; Cycloheximide cs: inactive; Pf growth 96h: inactive

What do the screens show for `Cc1cc(C(=O)COC(=O)c2ccc(N)c([N+](=O)[O-])c2)c(C)n1Cc1ccc2c(c1)OCO2`?
Pf growth 48h: inactive; Shiga inhibitor: inactive; Cycloheximide cs: inactive; Pf growth 96h: inactive

What do the screens show for `Cc1cc(=O)oc(C)c1C(=O)OCC(=O)c1ccc(Cl)cc1`?
Pf growth 48h: inactive; Shiga inhibitor: 79.9; Cycloheximide cs: 34.9; Pf growth 96h: inactive
